# Laboratory results reported in PubChem BioAssay (EPA / NIEHS).
# Several values for one entry are separate records, joined by “and”; a condition that tells them apart may be missing. Equal entries are not always repeated. Results filed as inconclusive are left out. Activity calls are given as the source filed them. The calls were made as follows, unless noted: active = hit-call score of the fitted dose curve at least 0.9, where 1 is the maximum; inconclusive = response in the unintended direction; inactive = score below 0.9.
# How the values were obtained:
# [1] = BSK_3C_Proliferation: Cell Proliferation Assessment in the BioMAP Diversity Plus: 3C Assay (AID 2283006; active = hit-call score of the fitted dose curve at least 0.9, where 1 is the maximum; inactive = score below 0.9;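 as to AC50: potency may reflect either rise or fall in cell number versus DMSO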); conditions: primary human endothelial cells (HUVEC)
# Outline: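 HUVEC, sub-confluent; 48 h chemical exposure; 10% TCA fix, 0.1% SRB stain, A560 total protein. Gain or loss of signal fitted both directions vs DMSO control.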
# [2] = molecular target: Peroxisome proliferator-activated receptor gamma (Homo sapiens) (UniProt P37231); assay: ATG_PPARg_TRANS: Attagene TRANS-FACTORIAL HepG2 Assay for human Peroxisome Proliferator-activated Receptor-gamma (PPARg) (AID 2283007)
# Sequence of Peroxisome proliferator-activated receptor gamma (Homo sapiens) (P37231 whole entry, looked up, the tested form may be a part): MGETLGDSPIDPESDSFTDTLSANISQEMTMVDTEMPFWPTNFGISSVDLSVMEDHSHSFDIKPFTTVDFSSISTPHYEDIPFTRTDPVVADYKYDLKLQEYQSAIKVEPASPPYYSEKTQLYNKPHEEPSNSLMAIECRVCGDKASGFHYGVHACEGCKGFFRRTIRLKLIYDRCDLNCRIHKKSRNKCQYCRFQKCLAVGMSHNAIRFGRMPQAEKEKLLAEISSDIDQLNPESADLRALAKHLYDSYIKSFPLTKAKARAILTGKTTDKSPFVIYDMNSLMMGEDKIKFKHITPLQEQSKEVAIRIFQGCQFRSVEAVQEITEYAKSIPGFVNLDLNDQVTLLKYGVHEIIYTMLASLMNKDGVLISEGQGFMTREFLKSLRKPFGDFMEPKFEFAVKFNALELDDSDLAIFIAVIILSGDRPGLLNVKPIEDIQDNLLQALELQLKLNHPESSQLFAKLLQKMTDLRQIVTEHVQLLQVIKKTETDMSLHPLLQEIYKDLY
# Outline: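 Gain-of-signal endpoint relative to DMSO, derived from reporter mRNA levels quantified by RT-PCR and capillary electrophoresis. Cells were HepG2 transiently expressing a chimeric NR-Gal4 construct with GAL4-UAS reporters, exposed to chemicals for 24 h.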
# [3] = molecular target: Nuclear receptor subfamily 1 group I member 2 (Homo sapiens) (UniProt O75469); assay: ATG_PXR_TRANS: Attagene TRANS-FACTORIAL HepG2 Assay for human Pregnane X Receptor (PXR) (AID 2283008)
# Sequence of Nuclear receptor subfamily 1 group I member 2 (Homo sapiens) (O75469 whole entry, looked up, the tested form may be a part): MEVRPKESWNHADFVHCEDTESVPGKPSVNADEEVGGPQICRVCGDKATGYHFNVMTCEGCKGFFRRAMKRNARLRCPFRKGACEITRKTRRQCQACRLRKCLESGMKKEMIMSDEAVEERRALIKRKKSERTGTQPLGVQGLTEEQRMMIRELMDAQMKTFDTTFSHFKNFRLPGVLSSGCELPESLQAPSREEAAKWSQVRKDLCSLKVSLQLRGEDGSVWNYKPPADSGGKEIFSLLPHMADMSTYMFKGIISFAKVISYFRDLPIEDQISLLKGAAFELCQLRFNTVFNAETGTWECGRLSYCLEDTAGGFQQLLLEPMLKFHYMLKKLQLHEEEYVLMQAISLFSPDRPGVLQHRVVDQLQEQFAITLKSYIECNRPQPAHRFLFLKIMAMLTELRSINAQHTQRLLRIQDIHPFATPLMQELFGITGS
# Outline: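 Transient HepG2 transfectants carrying multiplexed reporter transcription units; PXR activity read through a Gal4 chimera. 24 h exposure. RT-PCR/CE fluorescence; upward curve fit referenced to DMSO.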
# [4] = molecular target: human Retinoic Acid Receptor gamma (RARg), RARG (gene 5916) (UniProt P13631); assay: ATG_RARg_TRANS: Attagene TRANS-FACTORIAL HepG2 Assay for human Retinoic Acid Receptor gamma (RARg) (AID 2283009)
# Sequence of human Retinoic Acid Receptor gamma (RARg), RARG (gene 5916) (P13631 whole entry, looked up, the tested form may be a part): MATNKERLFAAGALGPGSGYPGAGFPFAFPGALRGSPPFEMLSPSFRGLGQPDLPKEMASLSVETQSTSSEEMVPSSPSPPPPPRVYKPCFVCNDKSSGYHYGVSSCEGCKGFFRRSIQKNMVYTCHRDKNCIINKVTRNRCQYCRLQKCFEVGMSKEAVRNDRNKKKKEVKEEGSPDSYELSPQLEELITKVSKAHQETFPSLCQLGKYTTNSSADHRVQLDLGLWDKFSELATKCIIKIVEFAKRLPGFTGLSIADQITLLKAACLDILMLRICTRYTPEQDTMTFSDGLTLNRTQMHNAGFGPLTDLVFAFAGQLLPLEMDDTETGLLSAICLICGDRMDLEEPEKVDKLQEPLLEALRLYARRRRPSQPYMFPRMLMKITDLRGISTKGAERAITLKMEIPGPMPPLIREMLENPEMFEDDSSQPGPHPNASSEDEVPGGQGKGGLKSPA
# Outline: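 Readout: reporter transcript levels via RT-PCR, 6-FAM primer-extension labelling, HpaI digestion and capillary electrophoresis. Cells: HepG2 carrying transfected RARg-GAL4 chimera plus UAS reporter set. Dosing 24 h; DMSO negative control.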
# [5] = molecular target: human RAR-related Orphan Receptor gamma (RORg), RORC (gene 6097) (UniProt P51449); assay: ATG_RORg_TRANS: Attagene TRANS-FACTORIAL HepG2 Assay for human RAR-related Orphan Receptor gamma (RORg) (AID 2283011)
# Outline: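 Readout: reporter transcript induction (RT-PCR, fluorescent primer extension, capillary electrophoresis) after 24 h compound exposure of transiently transfected HepG2 cells carrying a RORg-Gal4 chimera and GAL4-UAS reporters; DMSO served as baseline, with increasing signal fitted.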
# [6] = read-out: E-selectin (Homo sapiens) (UniProt P16581); assay: BSK_3C_Eselectin: BioMAP Diversity Plus: 3C Assay for Eselectin Biomarker Activity (AID 2283015; active = hit-call score of the fitted dose curve at least 0.9, where 1 is the maximum; inactive = score below 0.9;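 as to outcome: cell surface E-selectin protein quantified by ELISA 24 h after dosing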); conditions: primary human endothelial cells (HUVEC); actives raise or lower the signal
# Outline: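 Primary human umbilical vein endothelial cells (3C system) were dosed with chemical and cell-surface E-selectin measured by ELISA 24 h later. Bidirectional curve fitting used DMSO as negative control and baseline.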
# [7] = read-out: Interleukin-1 alpha (IL1a), IL1A (gene 3552); assay: BSK_BE3C_IL1a: BioMAP Diversity Plus: BE3C Assay for Interleukin-1 alpha (IL1a) Biomarker Activity (AID 2283016; active = hit-call score of the fitted dose curve at least 0.9, where 1 is the maximum; inactive = score below 0.9); conditions: primary human bronchial epithelial cells; actives raise or lower the signal
# Outline: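 ELISA read-out of IL-1a from human lung bronchial epithelial primary cells, 24 h post-dose. Gain or loss of signal fitted relative to DMSO negative control.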
# [8] = read-out: Monocyte Chemoattractant Protein-1 (MCP1), CCL2 (gene 6347); assay: BSK_3C_MCP1: BioMAP Diversity Plus: 3C Assay for Monocyte Chemoattractant Protein-1 (MCP1) Biomarker Activity (AID 2283017; active = hit-call score of the fitted dose curve at least 0.9, where 1 is the maximum; inactive = score below 0.9); conditions: primary human endothelial cells (HUVEC); actives raise or lower the signal
# Outline: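 Primary human umbilical vein endothelial cells (3C system) were exposed to test chemical for 24 h, after which MCP-1 was quantified by ELISA. Activity was fitted bidirectionally against DMSO as negative control and baseline.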
# [9] = read-out: Monocyte Chemoattractant Protein-1 (MCP1), CCL2 (gene 6347); assay: BSK_4H_MCP1: BioMAP Diversity Plus: 4H Assay for Monocyte Chemoattractant Protein-1 (MCP1) Biomarker Activity (AID 2283018; active = hit-call score of the fitted dose curve at least 0.9, where 1 is the maximum; inactive = score below 0.9); conditions: primary human endothelial cells (HUVEC); actives raise or lower the signal
# Outline: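 HUVEC primary cells, 24 h post-dose, MCP-1 by ELISA. Gain or loss of signal fitted bidirectionally vs DMSO baseline. Cytotoxicity: SRB stain (0.1% after 10% TCA fixation), read 560 nm, parallel cultures.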
# [10] = read-out: Human Leukocyte Antigen - DR isotype (HLADR), HLA-DRA (gene 3122); assay: BSK_3C_HLADR: BioMAP Diversity Plus: 3C Assay for Human Leukocyte Antigen - DR isotype (HLADR) Biomarker Activity (AID 2283019; active = hit-call score of the fitted dose curve at least 0.9, where 1 is the maximum; inactive = score below 0.9;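 as to outcome: ELISA of cell-surface HLA-DR on HUVEC 24 h after dosing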); conditions: primary human endothelial cells (HUVEC); actives raise or lower the signal
# Outline: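 Primary human umbilical vein endothelial cells (3C system) were dosed with compound and cell-surface HLA-DR was quantified by ELISA at 24 h. Activity was fitted bidirectionally against DMSO as negative control and baseline.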
# [11] = read-out: Interleukin-8 (IL8), CXCL8 (gene 3576); assay: BSK_3C_IL8: BioMAP Diversity Plus: 3C Assay for Interleukin-8 (IL8) Biomarker Activity (AID 2283020; active = hit-call score of the fitted dose curve at least 0.9, where 1 is the maximum; inactive = score below 0.9); conditions: primary human endothelial cells (HUVEC); actives raise or lower the signal
# Outline: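 HUVEC, 3C stimulation; 24 h compound exposure; IL-8 read by ELISA; gain or loss of signal fitted relative to DMSO control.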
# [12] = read-out: Monokine induced gamma interferon (MIG), CXCL9 (gene 4283); assay: BSK_3C_MIG: BioMAP Diversity Plus: 3C Assay for Monokine induced gamma interferon (MIG) Biomarker Activity (AID 2283021; active = hit-call score of the fitted dose curve at least 0.9, where 1 is the maximum; inactive = score below 0.9;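 as to AC50: MIG protein level measured by immunoassay in the treated endothelial cultures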); conditions: primary human endothelial cells (HUVEC); actives raise or lower the signal
# Outline: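 HUVEC, 3C system; 24 h chemical exposure; MIG by ELISA; bidirectional fit vs DMSO baseline.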
# [13] = molecular target: human Vitamin D Receptor (VDR), VDR (gene 7421) (UniProt P11473); assay: ATG_VDR_TRANS: Attagene TRANS-FACTORIAL HepG2 Assay for human Vitamin D Receptor (VDR) (AID 2283022)
# Sequence of human Vitamin D Receptor (VDR), VDR (gene 7421) (P11473 whole entry, looked up, the tested form may be a part): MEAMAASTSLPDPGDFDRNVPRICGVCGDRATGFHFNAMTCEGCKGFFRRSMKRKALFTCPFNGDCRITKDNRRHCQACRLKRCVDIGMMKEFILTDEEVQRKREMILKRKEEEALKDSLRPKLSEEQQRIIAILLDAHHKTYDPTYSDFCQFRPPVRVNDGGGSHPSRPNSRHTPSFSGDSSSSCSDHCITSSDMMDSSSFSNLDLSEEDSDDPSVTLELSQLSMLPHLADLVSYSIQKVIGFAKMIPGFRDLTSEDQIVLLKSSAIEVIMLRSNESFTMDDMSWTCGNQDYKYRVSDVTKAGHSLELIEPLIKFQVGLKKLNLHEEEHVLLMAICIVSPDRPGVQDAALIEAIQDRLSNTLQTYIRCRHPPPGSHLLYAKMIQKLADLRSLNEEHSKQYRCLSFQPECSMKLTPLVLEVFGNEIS
# Outline: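 HepG2 cells were transiently transfected with multiple GAL4-UAS reporter units, so signal reflects exogenous chimeric receptor-Gal4 activity. After 24 h compound exposure, reporter mRNA was measured by RT-PCR, fluorescent labelling and capillary electrophoresis, fitted for gain of signal versus DMSO.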
# [14] = BSK_3C_SRB: Viability Assessment in the BioMAP Diversity Plus: 3C Assay (AID 2283023; active = hit-call score of the fitted dose curve at least 0.9, where 1 is the maximum; inactive = score below 0.9;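 also: fitted both ways against DMSO so a hit may be signal rise or drop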); conditions: primary human endothelial cells (HUVEC)
# Outline: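 Primary human umbilical vein endothelial cells in the 3C system were read 24 h after compound dosing. Total protein was stained with 0.1% sulforhodamine B after 10% TCA fixation and read at 560 nm, with bidirectional fitting against DMSO as baseline.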
# [15] = read-out: Matrix Metallopeptidase 1 (MMP1), MMP1 (gene 4312); assay: BSK_BE3C_MMP1: BioMAP Diversity Plus: BE3C Assay for Matrix Metallopeptidase 1 (MMP1) Biomarker Activity (AID 2283024; active = hit-call score of the fitted dose curve at least 0.9, where 1 is the maximum; inactive = score below 0.9); conditions: primary human bronchial epithelial cells; actives raise or lower the signal
# Outline: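 ELISA read-out of MMP1 in human lung bronchial epithelial primary cultures, 24 h post-dose; bidirectional curve fit vs DMSO baseline, gain or loss of signal scored.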
# [16] = molecular target: Retinoic acid receptor alpha (Homo sapiens) (UniProt P10276); assay: ATG_RARa_TRANS: Attagene TRANS-FACTORIAL HepG2 Assay for human Retinoic Acid Receptor alpha (RARa) (AID 2283005)
# Sequence of Retinoic acid receptor alpha (Homo sapiens) (P10276 whole entry, looked up, the tested form may be a part): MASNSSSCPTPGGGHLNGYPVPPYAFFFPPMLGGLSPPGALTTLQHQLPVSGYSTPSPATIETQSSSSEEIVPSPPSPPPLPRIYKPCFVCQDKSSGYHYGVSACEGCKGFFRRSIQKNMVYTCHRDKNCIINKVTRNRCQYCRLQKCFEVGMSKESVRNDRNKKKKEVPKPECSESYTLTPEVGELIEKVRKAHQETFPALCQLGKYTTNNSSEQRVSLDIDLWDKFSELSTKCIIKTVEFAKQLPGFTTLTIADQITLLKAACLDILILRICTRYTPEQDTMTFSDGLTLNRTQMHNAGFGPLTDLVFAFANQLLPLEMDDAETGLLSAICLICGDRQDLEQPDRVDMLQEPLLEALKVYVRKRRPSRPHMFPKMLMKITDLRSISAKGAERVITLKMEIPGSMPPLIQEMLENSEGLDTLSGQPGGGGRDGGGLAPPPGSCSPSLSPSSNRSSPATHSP
# Outline: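 HepG2 transiently transfected with multiplex GAL4-UAS reporter units including a human RARa–GAL4 chimera; 24 h compound exposure. Reporter mRNA quantified by RT-PCR, 6-FAM labeling and capillary electrophoresis; gain of signal versus DMSO.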
# [17] = molecular target: human Retinoid X Receptor beta (RXRb), RXRB (gene 6257) (UniProt P28702); assay: ATG_RXRb_TRANS: Attagene TRANS-FACTORIAL HepG2 Assay for human Retinoid X Receptor beta (RXRb) (AID 2283013)
# Sequence of human Retinoid X Receptor beta (RXRb), RXRB (gene 6257) (P28702 whole entry, looked up, the tested form may be a part): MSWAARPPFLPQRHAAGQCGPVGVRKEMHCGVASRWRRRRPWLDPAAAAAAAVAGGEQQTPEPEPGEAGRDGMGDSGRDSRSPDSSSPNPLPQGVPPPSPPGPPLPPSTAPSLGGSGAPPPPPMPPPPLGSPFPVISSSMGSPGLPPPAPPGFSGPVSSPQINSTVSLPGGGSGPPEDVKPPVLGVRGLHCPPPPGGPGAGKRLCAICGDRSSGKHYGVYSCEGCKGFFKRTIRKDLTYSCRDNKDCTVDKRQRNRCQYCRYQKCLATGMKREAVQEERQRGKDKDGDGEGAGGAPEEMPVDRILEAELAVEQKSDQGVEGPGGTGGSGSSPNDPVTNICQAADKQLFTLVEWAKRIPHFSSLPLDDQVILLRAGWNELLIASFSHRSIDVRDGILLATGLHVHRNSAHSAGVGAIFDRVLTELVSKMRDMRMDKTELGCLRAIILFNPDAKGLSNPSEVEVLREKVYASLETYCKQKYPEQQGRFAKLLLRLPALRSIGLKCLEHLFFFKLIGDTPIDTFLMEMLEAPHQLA
# Outline: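 Read-out: reporter mRNA induction via RT-PCR plus capillary electrophoresis fluorescence, analysed as signal increase relative to DMSO. Cells were human HepG2, transiently transfected with GAL4-UAS reporter constructs and chimeric receptor-Gal4 fusions, dosed for 24 h.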
# [18] = molecular target: human Thyroid Receptor alpha (THRa1), THRA (gene 7067) (UniProt P10827); assay: ATG_THRa1_TRANS: Attagene TRANS-FACTORIAL HepG2 Assay for human Thyroid Receptor alpha (THRa1) (AID 2283014)
# Sequence of human Thyroid Receptor alpha (THRa1), THRA (gene 7067) (P10827 whole entry, looked up, the tested form may be a part): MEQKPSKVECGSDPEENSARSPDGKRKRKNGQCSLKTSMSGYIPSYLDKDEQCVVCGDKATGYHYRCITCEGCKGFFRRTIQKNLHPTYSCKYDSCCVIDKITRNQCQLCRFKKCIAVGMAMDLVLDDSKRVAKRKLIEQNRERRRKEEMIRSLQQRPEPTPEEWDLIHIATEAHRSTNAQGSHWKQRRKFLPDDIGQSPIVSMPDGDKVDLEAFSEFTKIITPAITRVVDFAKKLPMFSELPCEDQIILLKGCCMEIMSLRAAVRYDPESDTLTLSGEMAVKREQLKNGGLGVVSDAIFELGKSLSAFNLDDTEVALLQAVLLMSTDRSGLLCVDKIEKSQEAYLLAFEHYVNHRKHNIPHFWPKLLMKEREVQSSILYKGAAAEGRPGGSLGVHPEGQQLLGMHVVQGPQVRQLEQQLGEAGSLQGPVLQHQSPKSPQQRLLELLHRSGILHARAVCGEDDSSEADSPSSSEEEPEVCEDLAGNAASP
# Outline: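 HepG2 cells transiently transfected with multiplexed GAL4-UAS reporter units for exogenous chimeric THRa1-Gal4; reporter mRNA measured 24 h after dosing by RT-PCR, 6-FAM labelling, HpaI digestion and capillary electrophoresis. Gain-of-signal fitted versus DMSO baseline.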
# [19] = molecular target: human RAR-related Orphan Receptor beta (RORb), RORB (gene 6096) (UniProt Q92753); assay: ATG_RORb_TRANS: Attagene TRANS-FACTORIAL HepG2 Assay for human RAR-related Orphan Receptor beta (RORb) (AID 2283010)
# Sequence of human RAR-related Orphan Receptor beta (RORb), RORB (gene 6096) (Q92753 whole entry, looked up, the tested form may be a part): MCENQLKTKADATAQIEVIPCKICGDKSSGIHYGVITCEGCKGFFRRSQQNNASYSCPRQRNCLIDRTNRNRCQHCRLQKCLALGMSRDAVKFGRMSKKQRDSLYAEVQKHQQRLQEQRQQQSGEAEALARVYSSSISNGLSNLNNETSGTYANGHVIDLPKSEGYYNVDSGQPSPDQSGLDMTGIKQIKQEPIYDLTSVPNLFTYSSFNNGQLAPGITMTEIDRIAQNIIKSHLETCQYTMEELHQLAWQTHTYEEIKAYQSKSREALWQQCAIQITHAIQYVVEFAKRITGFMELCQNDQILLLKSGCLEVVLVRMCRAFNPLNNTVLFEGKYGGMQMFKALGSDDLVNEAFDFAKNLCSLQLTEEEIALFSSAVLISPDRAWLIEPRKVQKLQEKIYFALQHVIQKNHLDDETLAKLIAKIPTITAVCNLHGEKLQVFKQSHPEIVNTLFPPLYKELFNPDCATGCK
# Outline: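 HepG2, transient MRTU transfection (GAL4-UAS reporters, exogenous NR-Gal4 chimeras); 24 h compound exposure; total RNA → RT-PCR → 6-FAM primer extension → HpaI digest → CE fluorescence. Positive direction vs DMSO baseline.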
# [20] = molecular target: Retinoic acid receptor RXR-alpha (Homo sapiens) (UniProt P19793); assay: ATG_RXRa_TRANS: Attagene TRANS-FACTORIAL HepG2 Assay for human Retinoid X Receptor alpha (RXRa) (AID 2283012)
# Sequence of Retinoic acid receptor RXR-alpha (Homo sapiens) (P19793 whole entry, looked up, the tested form may be a part): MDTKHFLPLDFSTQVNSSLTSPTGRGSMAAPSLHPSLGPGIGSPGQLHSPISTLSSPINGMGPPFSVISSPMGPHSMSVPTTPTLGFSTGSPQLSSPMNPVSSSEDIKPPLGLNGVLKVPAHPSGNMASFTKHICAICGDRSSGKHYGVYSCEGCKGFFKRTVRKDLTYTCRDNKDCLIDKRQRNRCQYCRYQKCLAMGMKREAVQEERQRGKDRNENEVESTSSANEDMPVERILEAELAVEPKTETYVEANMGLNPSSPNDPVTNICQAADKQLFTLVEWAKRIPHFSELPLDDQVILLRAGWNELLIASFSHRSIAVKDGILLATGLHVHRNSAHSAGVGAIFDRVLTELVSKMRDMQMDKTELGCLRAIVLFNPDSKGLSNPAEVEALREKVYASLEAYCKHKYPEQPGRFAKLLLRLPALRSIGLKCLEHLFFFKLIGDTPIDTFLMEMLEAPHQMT
# Outline: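 Read-out: fluorescent reporter-transcript fragments quantified by capillary electrophoresis after RT-PCR. Transiently transfected HepG2 cells carrying GAL4-UAS reporters and NR-GAL4 chimeras were exposed to chemical for 24 h; activity scored as increase over DMSO.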
# Sequence of E-selectin (Homo sapiens) (P16581 whole entry, looked up): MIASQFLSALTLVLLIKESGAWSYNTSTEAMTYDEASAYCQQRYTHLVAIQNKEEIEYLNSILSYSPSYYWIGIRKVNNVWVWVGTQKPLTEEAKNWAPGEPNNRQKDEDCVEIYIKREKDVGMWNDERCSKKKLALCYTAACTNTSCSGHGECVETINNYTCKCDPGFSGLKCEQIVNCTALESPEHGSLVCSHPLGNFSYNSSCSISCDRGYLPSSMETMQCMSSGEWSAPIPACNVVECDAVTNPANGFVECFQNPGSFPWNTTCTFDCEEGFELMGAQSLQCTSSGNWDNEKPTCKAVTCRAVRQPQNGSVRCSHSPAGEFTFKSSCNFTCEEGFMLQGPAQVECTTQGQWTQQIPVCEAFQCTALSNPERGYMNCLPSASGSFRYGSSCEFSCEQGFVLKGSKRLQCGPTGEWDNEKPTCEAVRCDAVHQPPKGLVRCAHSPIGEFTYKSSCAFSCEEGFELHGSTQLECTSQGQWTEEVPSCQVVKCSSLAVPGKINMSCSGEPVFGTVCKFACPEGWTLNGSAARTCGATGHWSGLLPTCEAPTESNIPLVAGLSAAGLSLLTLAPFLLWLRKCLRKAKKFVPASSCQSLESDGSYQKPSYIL
smiles,measurement,setting,value
O=C(N[C@H]1CN2CCC1CC2)c1ccc2c(c1)OCCO2,outcome,[1],inactive
same,outcome,[2],inactive
same,outcome,[3],inactive
same,outcome,[4],inactive
same,outcome,[5],inactive
same,outcome,[6],inactive
same,outcome,[7],inactive
same,outcome,[8],inactive
same,outcome,[9],inactive
same,outcome,[10],inactive
same,outcome,[11],inactive
same,outcome,[12],inactive
same,outcome,[13],inactive
same,outcome,[14],inactive
same,outcome,[15],inactive
O=CCCl,outcome,[16],inactive
same,outcome,[2],inactive
same,outcome,[4],inactive
same,outcome,[17],inactive
same,outcome,[18],inactive
same,outcome,[13],inactive
N#Cc1ccncc1,outcome,[16],inactive
same,outcome,[3],inactive
same,outcome,[4],inactive
same,outcome,[19],inactive
same,outcome,[20],inactive
same,outcome,[17],inactive
same,outcome,[18],inactive
same,outcome,[13],inactive
Brc1ccc(Br)cc1,outcome,[16],inactive
same,outcome,[2],inactive
same,outcome,[19],inactive
same,outcome,[18],inactive
O=c1oc2ccccc2c(O)c1C(CC(O)c1ccc(-c2ccc(Br)cc2)cc1)c1ccccc1 (centres undefined),AC50,[1],6.58 µM (active)
same,AC50,[2],3.95 µM (active) and 676 nM (active)
same,AC50,[3],5.19 µM (active) and 7.74 µM (active)
same,outcome,[19],inactive
same,outcome,[18],inactive
same,AC50,[6],19.1 µM (active)
same,AC50,[7],5.31 µM (active)
same,AC50,[9],1.47 µM (active)
same,AC50,[10],8.28 µM (active)
same,outcome,[11],inactive
same,AC50,[12],31.2 µM (active)
same,outcome,[13],inactive
same,AC50,[14],10.7 µM (active)
same,AC50,[15],9.43 µM (active)
CCCCCCCCCCCCN(C)C,outcome,[1],inactive
same,outcome,[2],inactive
same,outcome,[3],inactive
same,outcome,[4],inactive
same,outcome,[20],inactive
same,outcome,[17],inactive
same,outcome,[6],inactive
same,outcome,[7],inactive
same,outcome,[9],inactive
same,outcome,[10],inactive
same,outcome,[11],inactive
same,outcome,[13],inactive
same,AC50,[14],20 µM (active)
same,outcome,[15],inactive
O=C1C=CC(=O)c2ccccc21,AC50,[1],0.46 µM (active)
same,AC50,[2],5.98 µM (active)
same,outcome,[19],inactive
same,outcome,[5],inactive
same,outcome,[20],inactive
same,outcome,[17],inactive
same,AC50,[6],4.15 µM (active)
same,AC50,[7],3.75 µM (active)
same,AC50,[8],3.04 µM (active)
same,AC50,[9],1.45 µM (active)
same,AC50,[10],2.14 µM (active)
same,AC50,[11],5.23 µM (active)
same,outcome,[13],inactive
same,AC50,[14],4.92 µM (active)
same,AC50,[15],5.57 µM (active)
O=S(=O)(C(Cl)(Cl)Cl)C(Cl)(Cl)Cl,AC50,[1],0.2 µM (active)
same,outcome,[2],inactive
same,outcome,[20],inactive
same,AC50,[17],20 µM (active)
same,AC50,[6],1.86 µM (active)
same,AC50,[7],3.32 µM (active)
same,AC50,[8],1.9 µM (active)
same,AC50,[9],1.16 µM (active)
same,AC50,[10],0.852 µM (active)
same,AC50,[11],5.32 µM (active)
same,outcome,[13],inactive
same,AC50,[14],1.12 µM (active)
same,AC50,[15],7.31 µM (active)
